Data taken from the supplement of paper PMC10933113.

tested on: KeratinoSens (HaCaT ARE-luciferase) cells; assay: Nrf2/ARE luciferase activation call in qHTS KeratinoSens assay (1 = active, 0 = inactive);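 active = curve rank above 3; inactive = curve rank 0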

| SMILES | Nrf2/ARE luciferase activation call |
| --- | --- |
| NC[C@H](O)c1ccc(O)c(O)c1.O=C(O)C(O)C(O)C(=O)O.O=C(O)C(O)C(O)C(=O)O | not active ARE inducer (skin sensitizer alert) (inactive) |
| CCCCn1cc[n+](C)c1C.O=S(=O)([O-])C(F)(F)F | not active ARE inducer (skin sensitizer alert) (inactive) |
| CCOc1cc(N)c(Cl)cc1C(=O)NCC1CN(Cc2ccc(F)cc2)CCO1.O=C(O)CC(O)(CC(=O)O)C(=O)O (stereo unspecified) | not active ARE inducer (skin sensitizer alert) (inactive) |
| O=C(O)/C=C/C(=O)O.O=C1c2ccccc2C(=O)N1CCc1noc(-c2ccc(CN3CCCCCC3)s2)n1 | not active ARE inducer (skin sensitizer alert) (inactive) |
| NC(CO)(CO)CO.O=C(c1ccccc1)c1ccc2n1CC[C@H]2C(=O)O | not active ARE inducer (skin sensitizer alert) (inactive) |
| CCN(CC)C(=O)N1CCN(C)CC1.O=C(O)CC(O)(CC(=O)O)C(=O)O | not active ARE inducer (skin sensitizer alert) (inactive) |
